Data published in PubChem BioAssay AID1069 (NMMLSC, 2008).

experiment: LNCaP granularity increase inducers, single-point recheck – cell-based, side scatter shift, flow cytometry, confirmation (AID 1069); settings: LNCaP differentiation, 4 d, side scatter shift, at 10 µM, stronger effect = higher value;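 note: LNCaP human prostate cancer cells in low-serum medium with charcoal-stripped FBS; percent of cells with raised granularity gated so DMSO controls show 10%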

Row | Structure (SMILES) | side scatter shift [%]
1 | Cc1nc(NCCNC(=O)c2ccco2)c2c(C)c(C)sc2n1 | 4.2
2 | Cc1ccc2c(c1)c1c(n2CC(O)CNC(CO)(CO)CO)CCCC1 (stereo not drawn) | 12.4
3 | CCc1ccc(-c2nc(CN3CCCC(C(=O)NCCc4ccc(OC)c(OC)c4)C3)c(C)o2)cc1 (stereo not drawn) | 17.3
4 | CCCOc1ccccc1C1CC(=O)Nc2cc3c(cc21)OCO3 (stereo not drawn) | 22.1
5 | O=C(NCCCN1CCN(c2ccc(F)cc2)CC1)c1cccc(N2CCCC2=O)c1 | 13.7
6 | O=C(CN1CCC(n2nnc3cc(F)ccc32)CC1)Nc1ccc2c(c1)CCC2 | 1.9
7 | O=C(c1ccc2c(c1)OCCO2)N1CCCCC1 | 8.05
8 | Cn1nc(-c2ccc(Cl)cc2)c2cc(C(=O)NCCCN3CCCC3)sc21 | 66.5
9 | Cn1cc(CNC(=O)C2c3ccccc3Oc3ccccc32)cn1 | 3
10 | COc1ccc(N2CCN(c3oc(COc4ccccc4Cl)nc3C#N)CC2)cc1 | 9.2
11 | Cc1oc(-c2ccc(Cl)cc2)nc1CN1CCC(C(=O)N2CCc3ccccc3C2)CC1 | 17
12 | Cc1oc(-c2ccccc2F)nc1CN1CCC(C(=O)NCc2cccnc2)CC1 | 3.9
13 | Cc1ccccc1-c1nc(CN2CCC(C(=O)O)CC2)c(C)o1 | 1.25
14 | O=C(C1CCN(S(=O)(=O)c2cccc3nsnc23)CC1)N1CC=C(c2ccccc2)CC1 | 9.3
15 | CCn1c(=O)cc(SCC(=O)N2CCN(C3CCCCC3)CC2)c2ccccc21 | 6.55
16 | Oc1ccccc1CNc1nc2ccccc2n1CCN1CCCCC1 | 12.2
17 | Cc1ccccc1-c1nc(CN2CCC(C(=O)NCCCN3CCCC3)CC2)c(C)o1 | 19.4
18 | CCOC(=O)N1CCN(CC(=O)Nc2cc(C)nn2-c2nc3ccccc3s2)CC1 | 2.6
19 | Cc1cc(=O)c2ccccc2[nH]1 | 2.3

Row | Structure (SMILES) | side scatter shift [%]
20 | O=C(Cn1cc2c(n1)CCCC2)NCCCN1CCN(c2ccccc2F)CC1 | 4.95
21 | O=C(Cn1c(=O)[nH]c2ccsc2c1=O)NC1CCCCCC1 | 5.85
22 | Cc1ccccc1-c1nc(CN2CCC(C(=O)NCc3ccco3)CC2)c(C)o1 | 3.2
23 | CCn1c(=O)cc(SCC(=O)NCCN2CCN(Cc3ccccc3)CC2)c2ccccc21 | 6.85
24 | COc1ccc(-c2noc(CCC(=O)NCCCN3CCC(Cc4ccccc4)CC3)n2)cc1 | 28.6
25 | CCCS(=O)(=O)N1CCCC(C(=O)NCCCN2CCN(c3ccc(F)cc3)CC2)C1 (stereo not drawn) | 12.3
26 | Cc1ccc(C(=O)/C=C/Nc2cccc(O)c2)cc1 | 4.85
27 | Oc1c(CN2CCCCC2)cc(COCc2ccccc2)c2cccnc12 | 51.2
28 | CCS(=O)(=O)N1CCC(C(=O)NCCCN2CCN(c3ccccc3F)CC2)CC1 | 12.6
29 | Cc1ccc(Nc2cc(=O)n(C3CCCCC3)c(=O)[nH]2)cc1C | 10.6
30 | O=C(NCCCN1CCN(c2ccccc2F)CC1)C1CCCN(S(=O)(=O)c2cnc[nH]2)C1 (stereo not drawn) | 4.1
31 | COc1ccc(S(=O)(=O)CCC(=O)O)cc1 | 7.3
32 | CC1(C)CC(=O)c2cc(OCC(=O)NCCCN3CCN(c4ccc(F)cc4)CC3)ccc2O1 | 15.1
33 | COc1ccccc1CNC(=O)C1CCN(Cc2nc(-c3cccc(Cl)c3)oc2C)CC1 | 3.35
34 | CCOC(=O)C1CCN(S(=O)(=O)c2ccc(-c3nc4ccccc4s3)s2)CC1 | 7.85
35 | CN(C(=O)c1ccccn1)c1nnc(-c2cccnc2)s1 | 2.1
36 | c1ccc(CSc2nnc(-c3cccs3)n2Cc2ccco2)cc1 | 6.7
37 | CCn1c(=N)n(CC(O)COc2cccc(C)c2)c2ccccc21 (stereo not drawn) | 9.75
38 | CN(CCNC(=O)C1CC(=O)N(c2ccc(F)c(Cl)c2)C1)Cc1ccccc1 (stereo not drawn) | 3.65
